Measured values published in PubChem BioAssay (Tox21).
Records with an inconclusive call do not appear. Calls of active or inactive are those of the source. Unless noted, calls come from the whole dose curve.

Tests used:
[1] = Nuclear factor erythroid 2-related factor 2/antioxidant responsive element (Nrf2/ARE) small molecule agonists: qHTS cell viability counter screen in human keratinocytes (AID 1919968; active = well fitted curve in the direction sought with a large enough effect in the repeat runs; an effect the other way counts as inactive or inconclusive; note: nearly all actives have a fitted effect of over 55% in size)
In short: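 KeratinoSens HaCaT cells, 1,500/well, preincubated 5 h, then exposed to compounds in DMSO for 23 h at 37 C/5% CO2. Viability read as CellTiter-Fluor fluorescence after 1 h, in the same wells as the ARE-luciferase read.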

[2] = Nuclear factor erythroid 2-related factor 2/antioxidant responsive element (Nrf2/ARE) small molecule agonists: luciferase reporter gene qHTS assay in human keratinocytes (AID 1919969); note: nearly all actives have a fitted effect of over 35% in size
[3] = biological target: Gonadotropin-releasing hormone receptor (Homo sapiens) (UniProt P30968); test: Human gonadotropin-releasing hormone receptor (GnRHR) small molecule agonists, calcium flux assay in GnRHR-HEK293 cells (AID 1920063); note: nearly all actives have a fitted effect of over 35% in size
Sequence of Gonadotropin-releasing hormone receptor (Homo sapiens) (P30968 whole entry, looked up): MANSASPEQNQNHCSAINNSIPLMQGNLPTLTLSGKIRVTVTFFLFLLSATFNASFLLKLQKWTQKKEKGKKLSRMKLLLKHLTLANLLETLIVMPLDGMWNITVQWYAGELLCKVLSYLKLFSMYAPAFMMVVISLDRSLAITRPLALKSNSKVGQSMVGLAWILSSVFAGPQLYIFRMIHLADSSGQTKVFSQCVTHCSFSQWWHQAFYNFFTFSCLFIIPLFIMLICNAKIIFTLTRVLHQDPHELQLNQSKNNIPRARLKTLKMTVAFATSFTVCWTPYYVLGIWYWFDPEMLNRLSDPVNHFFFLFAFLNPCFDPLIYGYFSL
In short: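 HEK293 cells stably expressing human GnRHR were dye-loaded for 1 h at 37 C. Compound was added in agonist mode and fluorescence (Ex/Em 480/540) recorded kinetically for 3 min. Fifteen concentrations, triplicates.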

[4] = biological target: KiSS-1 receptor (Homo sapiens) (UniProt Q969F8); test: Human kisspeptin (KISS1R) small molecule agonists, calcium flux assay in KISS1R-HEK293 cells (AID 1920064; active = well fitted curve in the direction sought with a large enough effect in the repeat runs; an effect the other way counts as inactive or inconclusive)
Sequence of KiSS-1 receptor (Homo sapiens) (Q969F8 whole entry, looked up): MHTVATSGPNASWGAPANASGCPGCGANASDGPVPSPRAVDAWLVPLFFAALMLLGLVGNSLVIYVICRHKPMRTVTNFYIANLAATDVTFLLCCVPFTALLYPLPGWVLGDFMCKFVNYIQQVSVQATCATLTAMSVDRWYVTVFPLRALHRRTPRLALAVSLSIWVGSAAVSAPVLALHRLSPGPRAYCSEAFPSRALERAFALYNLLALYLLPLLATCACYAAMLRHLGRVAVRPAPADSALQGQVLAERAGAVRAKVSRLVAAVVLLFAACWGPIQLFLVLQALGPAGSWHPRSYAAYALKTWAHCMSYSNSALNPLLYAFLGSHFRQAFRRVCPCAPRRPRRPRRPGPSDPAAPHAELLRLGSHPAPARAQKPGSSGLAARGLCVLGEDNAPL
In short: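 HEK293 cells stably expressing human KISS1R were loaded with calcium dye for 1 h at 37 C, then given compound; fluorescence (Ex/Em 480/540) was read kinetically for 3 min. Fifteen concentrations, triplicate.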

[5] = G protein-coupled receptor (GPCR) small molecule agonists, calcium flux assay: HEK293 wild type cell line counter screen (AID 1920065)
In short: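 Wild-type HEK293 cells plated 18 h, loaded with calcium dye 1 h at 37 C, then compounds added in agonist mode (ATP as positive control). Kinetic fluorescence Ex/Em 480/540 recorded 3 min at 1 sec intervals; 15 concentrations, triplicate.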

[6] = p53 small molecule agonists, cell-based qHTS assay with human liver microsomes (AID 1963577);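 note: p53 response element beta-lactamase reporter cells with liver microsomes plus NADPH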
In short: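 In this qHTS, p53 response-element beta-lactamase cells receive test compound together with a microsome/NADPH activating system (0.5 mg/mL final each) and are incubated 16 h at 37 C before LiveBLAzer fluorescence detection.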

[7] = p53 small molecule agonists, cell-based qHTS assay with rat liver microsomes (AID 1963578)
In short: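 Agonist mode in p53RE-bla reporter cells, with compounds co-incubated 16 h at 37 C alongside 0.5 mg/mL rat liver microsomes and 0.5 mg/mL NADPH (final), followed by a 2 h LiveBLAzer detection step.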

[8] = p53 small molecule agonists, cell-based qHTS assay with human liver microsomes: qHTS cell viability counter screen (AID 1963579); note: nearly all actives have a fitted effect of over 45% in size
In short: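 Metabolically activated exposure: compounds, human liver microsomes and NADPH (0.5 mg/mL final apiece) were added to p53RE-bla cells seeded 5 h earlier, left 16 h at 37 C, and then assessed for viability by CellTiter-Glo luminescence.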

[9] = p53 small molecule agonists, cell-based qHTS assay with rat liver microsomes: qHTS cell viability counter screen (AID 1963580); note: nearly all actives have a fitted effect of over 45% in size
In short: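 HCT-116 p53RE-bla, 4,000 cells/well, 5 h pre-incubation; cpd + rat liver microsomes 0.5 mg/mL + NADPH 0.5 mg/mL (final); 16 h, 37 C; CellTiter-Glo, 30 min RT; luminescence.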

[10] = p53 small molecule agonists, cell-based qHTS assay: qHTS cell viability counter screen (AID 1963581); note: nearly all actives have a fitted effect of over 45% in size
In short: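 p53RE-bla HCT-116 cells, compounds added 5 h after plating and incubated 16 h at 37 C. Cytotoxicity measured in the same wells as intracellular ATP by CellTiter-Glo luminescence after 30 min at room temperature.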

[11] = p53 small molecule agonists, cell-based qHTS assay (AID 1963582; active = well fitted activation curve with a large enough effect in the signal ratio in the repeat runs, not every such curve was filed as active; the % refers to the signal ratio)
In short: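 p53RE-bla reporter cells, compounds added in DMSO after 5 h plating, incubated 16 h at 37 C. Beta-lactamase read via 2 h room-temperature LiveBLAzer B/G FRET substrate, fluorescence intensity.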

[12] = biological target: 5-hydroxytryptamine receptor 2A (Homo sapiens) (UniProt P28223); test: 5-hydroxytryptamine receptor 2A (HTR2A) small molecule antagonists, cell-based qHTS assay (AID 1963586); note: nearly all actives have a fitted effect of over 45% in size
Sequence of 5-hydroxytryptamine receptor 2A (Homo sapiens) (P28223 whole entry, looked up): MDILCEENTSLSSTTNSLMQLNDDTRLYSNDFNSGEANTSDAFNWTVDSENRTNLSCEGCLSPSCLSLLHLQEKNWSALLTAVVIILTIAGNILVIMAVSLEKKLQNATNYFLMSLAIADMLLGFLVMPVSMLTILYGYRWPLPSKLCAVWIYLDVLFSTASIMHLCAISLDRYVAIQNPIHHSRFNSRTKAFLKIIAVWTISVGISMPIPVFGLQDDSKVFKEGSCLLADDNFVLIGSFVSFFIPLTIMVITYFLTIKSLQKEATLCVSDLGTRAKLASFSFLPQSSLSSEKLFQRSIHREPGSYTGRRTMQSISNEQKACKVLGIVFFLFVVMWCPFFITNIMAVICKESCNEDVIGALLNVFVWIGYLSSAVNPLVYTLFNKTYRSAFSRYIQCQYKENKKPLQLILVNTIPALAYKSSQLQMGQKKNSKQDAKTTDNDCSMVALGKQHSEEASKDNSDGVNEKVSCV
In short: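 Antagonist-mode intracellular calcium assay: DOI (4 nM) added after 5 min compound pre-incubation at room temperature to dye-loaded HTR2A-CHO cells. Fluorescence followed for 3 min, sampled every second.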

[13] = biological target: 5-hydroxytryptamine receptor 2A (Homo sapiens) (UniProt P28223); test: 5-hydroxytryptamine receptor 2A (HTR2A) small molecule agonists, cell-based qHTS assay (AID 1963587); note: nearly all actives have a fitted effect of over 30% in size
In short: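 Kinetic calcium-flux fluorescence (2 min, 1 sec intervals) after compound addition in agonist mode. HTR2A-CHO cells were cultured 18 h, then dye-loaded 1 h at 37 C.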

[14] = biological target: Muscarinic acetylcholine receptor M1 (Homo sapiens) (UniProt P11229); test: Cholinergic receptor muscarinic 1 (CHRM1) small molecule antagonists, cell-based qHTS assay (AID 1963588); note: nearly all actives have a fitted effect of over 40% in size
Sequence of Muscarinic acetylcholine receptor M1 (Homo sapiens) (P11229 whole entry, looked up): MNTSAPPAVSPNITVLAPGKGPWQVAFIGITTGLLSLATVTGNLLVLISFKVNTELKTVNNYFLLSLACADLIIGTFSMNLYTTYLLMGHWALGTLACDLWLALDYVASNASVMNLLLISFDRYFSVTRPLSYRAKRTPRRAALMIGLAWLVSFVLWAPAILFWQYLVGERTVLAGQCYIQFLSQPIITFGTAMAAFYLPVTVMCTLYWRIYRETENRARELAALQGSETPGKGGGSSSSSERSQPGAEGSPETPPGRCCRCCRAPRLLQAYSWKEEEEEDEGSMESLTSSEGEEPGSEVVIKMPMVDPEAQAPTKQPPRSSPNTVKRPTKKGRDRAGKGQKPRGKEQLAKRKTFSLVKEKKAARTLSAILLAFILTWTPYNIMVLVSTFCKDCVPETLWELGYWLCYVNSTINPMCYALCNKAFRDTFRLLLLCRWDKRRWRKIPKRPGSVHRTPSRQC
In short: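 CHRM1-CHO calcium-flux assay, antagonist mode. Cells were seeded 18 h, dye-loaded 1 h at 37 C and given compound for 5 min at RT, then acetylcholine was added at 50nM. FDSS fluorescence was read 3 min; 15 concentrations, three runs.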

[15] = biological target: Muscarinic acetylcholine receptor M1 (Homo sapiens) (UniProt P11229); test: Cholinergic receptor muscarinic 1 (CHRM1) small molecule agonists, cell-based qHTS assay (AID 1963589); note: nearly all actives have a fitted effect of over 35% in size
In short: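 CHO cells stably expressing human CHRM1 were loaded with calcium dye for 1 h at 37 C, then compound was added in agonist mode. Intracellular calcium fluorescence was followed kinetically at 1 s intervals. Fifteen concentrations were tested in three independent runs.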

[16] = cAMP Responsive Elements (CRE) small molecule agonists, cell-based qHTS assay (AID 1963590)
In short: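 CRE-bla HEK 293T cells, 2,000/well in DMEM with 10% dialyzed FBS and 25 mM HEPES, pre-incubated 18 h at 37 C, then exposed to compound 3 h at 37 C. Beta-lactamase reporter read with LiveBLAzer B/G FRET substrate after 2 h at room temperature.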

[17] = cAMP Responsive Elements (CRE) small molecule antagonists, cell-based qHTS assay (AID 1963591; active = well fitted inhibition curve with a large enough effect in the signal ratio in the repeat runs, not every such curve was filed as active; the % refers to the signal ratio)
In short: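 CRE-bla HEK293T cells plated 18 h, then given compound plus NKH477 at 0.25 uM final for 3 h at 37C. Beta-lactamase reporter read with LiveBLAzer B/G FRET substrate after 2 h at room temperature.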

[18] = biological target: Beta-2 adrenergic receptor (Homo sapiens) (UniProt P07550); test: Adrenergic beta2 receptor (ADRB2) small molecule antagonists, cell-based qHTS assay (AID 1963592); note: series mostly up to about 92 µM; nearly all actives have a fitted effect of over 50% in size
Sequence of Beta-2 adrenergic receptor (Homo sapiens) (P07550 whole entry, looked up): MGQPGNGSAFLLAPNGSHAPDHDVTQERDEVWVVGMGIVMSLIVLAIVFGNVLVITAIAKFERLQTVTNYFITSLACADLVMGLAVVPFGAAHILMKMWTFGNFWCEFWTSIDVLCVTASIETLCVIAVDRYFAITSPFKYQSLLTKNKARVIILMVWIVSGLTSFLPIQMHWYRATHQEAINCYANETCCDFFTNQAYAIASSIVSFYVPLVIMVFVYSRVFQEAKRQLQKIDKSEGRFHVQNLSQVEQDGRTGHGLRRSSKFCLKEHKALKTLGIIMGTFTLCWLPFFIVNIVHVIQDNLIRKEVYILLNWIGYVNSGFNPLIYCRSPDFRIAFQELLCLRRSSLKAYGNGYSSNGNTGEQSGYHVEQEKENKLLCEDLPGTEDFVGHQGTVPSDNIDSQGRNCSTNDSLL
In short: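 Cells (CHO, stable ADRB2 overexpression) incubated 18-20hr at 37C; compounds added from DMSO; agonist mix (1nM isoproterenol, 100uM IBMX, 25uM Ro-20-1724) added; 0.5hr RT; d2-cAMP and anti-cAMP-cryptate added; 1hr RT; 665/615 nm read.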

[19] = biological target: Beta-2 adrenergic receptor (Homo sapiens) (UniProt P07550); test: Adrenergic beta2 receptor (ADRB2) small molecule agonists, cell-based qHTS assay (AID 1963593);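 note: CHO cells stably overexpressing human ADRB2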
In short: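 CHO cells stably over-expressing ADRB2 were plated overnight at 37C, then dosed with compounds plus a stimulation mix containing 100uM IBMX and 25uM Ro-20-1724 for 0.5hr at room temperature. cAMP was measured by HTRF competition, 1hr.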

[20] = biological target: D(2) dopamine receptor (Homo sapiens) (UniProt P14416); test: Dopamine D2 receptor (DRD2) small molecule agonists, cell-based qHTS assay (AID 1963594); note: nearly all actives have a fitted effect of over 35% in size
Sequence of D(2) dopamine receptor (Homo sapiens) (P14416 whole entry, looked up): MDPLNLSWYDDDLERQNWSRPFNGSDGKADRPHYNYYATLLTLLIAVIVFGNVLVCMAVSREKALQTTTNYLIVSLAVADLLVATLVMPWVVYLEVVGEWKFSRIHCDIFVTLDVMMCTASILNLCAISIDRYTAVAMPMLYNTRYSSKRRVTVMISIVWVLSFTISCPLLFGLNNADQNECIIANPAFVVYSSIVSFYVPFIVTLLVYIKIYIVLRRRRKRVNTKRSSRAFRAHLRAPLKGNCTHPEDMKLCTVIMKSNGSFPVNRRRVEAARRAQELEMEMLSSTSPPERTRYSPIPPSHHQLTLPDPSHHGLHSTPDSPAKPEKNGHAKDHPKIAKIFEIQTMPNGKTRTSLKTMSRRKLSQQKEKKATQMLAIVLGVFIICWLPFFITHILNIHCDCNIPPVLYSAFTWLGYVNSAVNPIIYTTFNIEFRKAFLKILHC
In short: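 cAMP accumulation in DRD2-HEK293 cells measured by HTRF after 1 h detection; compounds added 10 min before NKH477 (200nM […]) forskolin-analogue stimulation, 30 min at room temperature, with Ro20-1724 present at 0.1 mM final.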

Measured: Potency

N=C(N)c1ccccc1
inactive: all assays above

O=C(O)CSCC(=O)NC1CCSC1=O (stereo not given)
inactive: all assays above

CC(C)C(=O)Nc1cccc(C2CN3CCSC3=N2)c1 (stereo not given)
inactive: all assays above

CC(COC(=O)c1ccccc1)OC(=O)c1ccccc1 (stereo not given)
inactive: all assays above

Nc1nc(=O)n([C@@H]2O[C@H](CO)[C@@H](O)[C@@H]2F)cc1I
inactive: all assays above

CC(C)OC(C)C
inactive: all assays above

CCOCCOC(=O)/C=C/c1ccc(OC)cc1
inactive: all assays above

CC(C)CCCCCOC(=O)CCS
inactive: all assays above

ClC/C=C\CCl
inactive: all assays above

CCCCCCCCCCCCCCCCC
inactive: all assays above

OCC1CC2CC1C1CCC(CO)C21 (stereo not given)
inactive: all assays above

CCCCN(CCO)CCO
inactive: all assays above

CC(C)(C)c1ccc(C=O)cc1
inactive: all assays above
